Experimental data: article PMC13083723 (Patterns, 2026)
Among all 5,400 compounds or so, about 190 (3.5%) showed an effect of 50% or more. Many of the other results were omitted from the sample, so strong results are more common in it than they were.

Tested on: Vero-E6
Assay: primary screen, phospholipidosis by LipidTOX staining; higher = more effect of the substance
Details: 10 µM
Outline: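 Single-concentration screen at 10 μM, with DMSO 0.1 v/v % and amiodarone 10 μM as controls. Read-out is LipidTOX Red phospholipid staining, which tolerates aldehyde fixation, in Vero-E6 cells.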

SMILES | result_ITMP [%]
COC(=O)C1=C(C)NC(C)=C(C(=O)NCCCN2CCC(c3ccccc3)(c3ccccc3)CC2)C1c1ccc([N+](=O)[O-])cc1 (centres unmarked) | 60.6
O=C(O)c1ccc(/C=C2\SC(=S)N(c3cccc(C(F)(F)F)c3)C2=O)cc1 | 0.16
c1ccc2c(CCNc3ccc(Nc4ccncc4)cc3)c[nH]c2c1 | 74
CC[C@]1(O)C[C@H]2C[N@](CCc3c([nH]c4ccccc34)[C@@](C(=O)OC)(c3cc4c(cc3OC)N(C)[C@H]3[C@@](O)(C(N)=O)[C@H](O)[C@]5(CC)C=CCN6CC[C@]43[C@@H]65)C2)C1 | 9.74
CN1[C@@H]2CC[C@H]1C[C@@H](OC(=O)N1Cc3ccccc3NC1=O)C2 | -1.56
CC(=O)N[C@@H]1C[C@H](O)[C@@H](CO)O[C@H]1O[C@H]1[C@H](O)[C@@H](O)[C@H](O)O[C@@H]1C(=O)[O-] | -0.41
Cc1cccn2c(=O)c(/C=C(\C#N)c3nc4ccccc4s3)c(Oc3ccc(F)cc3)nc12 | -3.48
CCn1c2ccccc2c2cc(Nc3ccnc(NCCCN4CCOCC4)n3)ccc21 | 57.6
CCc1cccc(CC)c1NC(=O)c1nn(C)c2c1CCc1cnc(Nc3ccc(C(=O)NC4CCN(C)CC4)cc3OC(F)(F)F)nc1-2 | 7.96
Cc1cnc(Nc2ccc(N3CCN(C)CC3)cc2)nc1Nc1cccc(S(=O)(=O)NC(C)(C)C)c1 | 21.8
C[C@]12CCC(=O)C=C1C=CC1C2CC[C@@]2(C)C1CC[C@@]2(O)CCC(=O)[O-] (some centres unmarked) | -3.36
CC(=O)c1ccc2c(c1)N(CCCN(C)C)c1ccccc1S2 | 42.6
CCn1c(=O)[nH]c2ccccc21 | -2.45
C=CCN1CCC23c4c5ccc(O)c4O[C@H]2C(=O)CC[C@@]3(O)[C@H]1C5 | -3.91
O=C(N[C@H]1CN2CCC1CC2)c1cc2cccc(Cl)c2s1 | 100
C[C@H](CCC(=O)NCCS(=O)(=O)O)[C@H]1CC[C@H]2[C@@H]3[C@H](O)C[C@@H]4C[C@H](O)CC[C@]4(C)[C@H]3C[C@H](O)[C@]12C | -2.23
CCC1=C[C@@H]2C[N@@]3CCc4c([nH]c5ccccc45)[C@@](C(=O)OC)(C2)[C@@H]13 | 6.61
C#CC[C@H](c1nc2cc(Cl)ccc2c(=O)n1Nc1ccccc1)N(CCCN)C(=O)c1cccc(Cl)c1F | 68.4
C/C(=C\CNc1ncnc2nc[nH]c12)CO | -1.84
CC(C)(C)C(=O)OCOC(=O)C1N2C(=O)CC2S(=O)(=O)C1(C)C (centres unmarked) | 3.85
CCN1CCN(C(=O)NC(C(=O)N[C@@H]2C(=O)N3[C@@H]2SC(C)(C)[C@@H]3C(=O)[O-])c2ccccc2)C(=O)C1=O (some centres unmarked) | -2.05
CCCC[N+]1(C)[C@@H]2C[C@@H](OC(=O)[C@H](CO)c3ccccc3)C[C@H]1[C@@H]1O[C@@H]12 (some centres unmarked) | -5.86
CN1C/C=C/CCOc2cccc(c2)-c2ccnc(n2)Nc2cccc(c2)C1 | -2.04
N=C1NCCN1CC(=O)O | 1.96

SMILES | result_ITMP [%]
CCC[C@@H]1CC2=CC(=O)CC[C@]2(C)[C@H]2CC[C@@]3(C)[C@@H](CC[C@@]3(O)CCC(=O)[O-])[C@H]12 | -2.26
Cc1noc(-c2ccc(-c3ccc(CC(=O)[O-])cc3)cc2)c1NC(=O)O[C@H](C)c1ccccc1 | -0.34
C[C@]12C=CC(=O)C=C1CC[C@@H]1[C@@H]2CC[C@]2(C)OC(=O)CC[C@@H]12 | -2.34
OC(c1cc(C(F)(F)F)nc2c(C(F)(F)F)cccc12)C1CCCCN1 (centres unmarked) | 50
N#Cc1cc(CN2CCC(Nc3ncnc4sc(Cl)cc34)CC2)ccc1F | 18.7
COc1cc(C)c2c(Oc3cccc(C(F)(F)F)c3)c(OC)cc(NC(C)CCCN)c2n1 (centres unmarked) | 51.6
CCCCCCCCCCCCCCCC(=O)OCCC1CCN(CCCN2c3ccccc3Sc3ccc(S(=O)(=O)N(C)C)cc32)CC1 | -5.2
S=C(NC1CCCCC1)N1CCC(c2c[nH]cn2)CC1 | 1.61
O=C(NOCCO)c1cc(CN2OCCCC2=O)c(F)c(F)c1Nc1ccc(I)cc1F | -1.3
O=c1[nH]c2ccccc2c(=O)n1CCCN1CCN(c2ccccc2)CC1 | -3.31
O=C(c1ccc(F)c(F)c1Nc1ccc(I)cc1F)N1CC(O)([C@@H]2CCCCN2)C1 | 78.8
COc1cccc2c1C(=O)c1c(O)c3c(c(O)c1C2=O)C[C@@](O)(C(=O)CO)C[C@@H]3OC1C[C@H](N2CCO[C@H](OC)C2)C(O)[C@H](C)O1 (some centres unmarked) | 0.2
OC(CN1CCNCC1)Cn1c2ccc(Br)cc2c2cc(Br)ccc21 (centres unmarked) | 123
CS(=O)(=O)CCNCc1nc(-c2ccc3ncnc(Nc4ccc(OCc5cccc(F)c5)c(Cl)c4)c3c2)cs1 | 2.46
NC1=N[C@H]2[C@H](CCCCC(=O)O)SC[C@H]2N1 | -5.63
CN1CCN(C(c2ccccc2)c2ccc(Cl)cc2)CC1 (centres unmarked) | 44.4
CC(C)Oc1ccc(-c2nc(-c3cccc4c3CC[C@@H]4NCCO)no2)cc1C#N | 39.4
CN[C@@H]1[C@H](OC2[C@H](O[C@H]3[C@H](O)[C@@H](O)[C@H](NC(=N)N)[C@@H](O)[C@@H]3NC(=N)N)O[C@@H](C)[C@]2(O)C=O)O[C@@H](CO)[C@H](O)[C@H]1O (some centres unmarked) | -1.71
O=C(O)C[CH2][Ge](=[O])[O][Ge](=[O])[CH2]CC(=O)O | -3.6
CN(C)CC/C=C1/c2ccccc2COc2ccccc21 | 41.1
COc1ccc(CCNCC(O)COc2cccc(C)c2)cc1OC (centres unmarked) | 34.1
CCOc1ccc(S(=O)(=O)[O-])c2cccnc12 | -2.55
CCN(CCO)CCCOc1ccc2c(Nc3cc(CC(=O)Nc4cccc(F)c4)n[nH]3)ncnc2c1 | -2.36
